Test results taken from PubChem BioAssay AID1159580 (chemical genetic matrix, 2015).
Several values for one entry are separate records, joined by “and”; a condition that tells them apart may be missing. Equal entries are not always repeated. Screen size: about 5,500 compounds; about 2,000 (36%) were called active. Inconclusive results (about 18%) are left out. Cut-off read from the data, not from the text of the source: active = normalized growth mostly below about 0.91 (no sharp cut-off); inconclusive = no clear call, values can overlap the other calls; inactive = mostly above about 0.92. Some of the results follow.

Experiment: chemical genetic growth profiling, strain panel (AID 1159580);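 note: tested at 20 µM; growth read once vehicle control cultures reached saturation at 30 °C; 1 = growth at the plate median or of vehicle wells; lower values mean less growth of the strain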
Conditions: S. cerevisiae deletion strains, growth OD

Measured: normalized growth

CN[C@@H](C)[C@@H](O)c1ccccc1
inactive: locus YAL021C, strain ccr4, stronger effect = lower value 0.987 | locus YAL026C, strain drs2, stronger effect = lower value 0.995 | locus YAL030W, strain snc1, stronger effect = lower value 0.995 | locus YBL061C, strain skt5, stronger effect = lower value 0.992 | locus YBR009C, strain hhf1, stronger effect = lower value 1.02 | locus YBR021W, strain FUR4, stronger effect = lower value 1.01 | locus YBR023C, strain chs3, stronger effect = lower value 0.981 | locus YBR171W, strain sec66, stronger effect = lower value 0.993 | locus YBR229C, strain ROT2, stronger effect = lower value 0.949 | locus YBR231C, strain swc5, stronger effect = lower value 0.996 | locus YBR279W, strain paf1, stronger effect = lower value 1 | locus YCL011C, strain gbp2, stronger effect = lower value 0.971 | locus YCL016C, strain dcc1, stronger effect = lower value 0.987 | locus YCL029C, strain bik1, stronger effect = lower value 0.976 | locus YCL069W, strain vba3, stronger effect = lower value 0.995 | locus YCR088W, strain abp1, stronger effect = lower value 0.995 | locus YDL005C, strain med2, stronger effect = lower value 0.994 | locus YDL035C, strain GPR1, stronger effect = lower value 0.949 | locus YDL040C, strain nat1, stronger effect = lower value 1 | locus YDL074C, strain BRE1, stronger effect = lower value 1.01 | locus YDL101C, strain DUN1, stronger effect = lower value 1 | locus YDL185W, strain tfp1, stronger effect = lower value 0.961 | locus YDL192W, strain arf1, stronger effect = lower value 0.989 | locus YDR001C, strain nth1, stronger effect = lower value 0.996 | locus YDR069C, strain doa4, stronger effect = lower value 0.993 | locus YDR101C, strain arx1, stronger effect = lower value 0.998 | locus YDR137W, strain rgp1, stronger effect = lower value 0.982 | locus YDR159W, strain sac3, stronger effect = lower value 0.943 | locus YDR162C, strain NBP2, stronger effect = lower value 0.929 | locus YDR195W, strain ref2 0.977 | locus YDR297W, strain sur2, stronger effect = lower value 1 | locus YDR318W, strain mcm21, stronger effect = lower value 0.986 | locus YDR334W, strain swr1, stronger effect = lower value 1.01 | locus YDR335W, strain msn5, stronger effect = lower value 1 | locus YDR388W, stronger effect = lower value 0.992 | locus YDR392W, strain spt3, stronger effect = lower value 0.911 | locus YDR502C, strain sam2, stronger effect = lower value 1.01 | locus YEL003W, strain gim4, stronger effect = lower value 0.996 | locus YEL037C, strain rad23, stronger effect = lower value 0.985 | locus YEL061C, strain CIN8 (second series), stronger effect = lower value 0.989 | locus YEL061C, strain CIN8, stronger effect = lower value 0.989 | locus YER015W, strain faa2, stronger effect = lower value 1 | locus YER016W, strain bim1, stronger effect = lower value 0.984 | locus YER110C, stronger effect = lower value 0.987 | locus YER111C, strain swi4, stronger effect = lower value 0.996 | locus YER155C, strain BEM2 (second series), stronger effect = lower value 0.997 | locus YER155C, strain BEM2, stronger effect = lower value 0.999 | locus YER167W, strain BCK2, stronger effect = lower value 0.982 | locus YFR010W, strain ubp6, stronger effect = lower value 0.992 | locus YGL078C, strain dbp3, stronger effect = lower value 0.996 | locus YGL086W, strain mad1, stronger effect = lower value 0.996 | locus YGL167C, strain pmr1, stronger effect = lower value 1 | locus YGL173C, strain kem1, stronger effect = lower value 0.988 | locus YGL227W, strain vid30, stronger effect = lower value 0.982 | locus YGL240W, strain doc1, stronger effect = lower value 1 | locus YGL248W, strain PDE1, stronger effect = lower value 1.01 | locus YGL253W, strain hxk2, stronger effect = lower value 0.985 | locus YGR135W, strain pre9, stronger effect = lower value 0.989 | locus YGR252W, strain gcn5, stronger effect = lower value 1.01 | locus YHR013C, strain ard1, stronger effect = lower value 0.961 | locus YHR027C, strain rpn1, stronger effect = lower value 1 | locus YHR030C, strain SLT2, stronger effect = lower value 0.977 and 1.04 | locus YHR079C, strain IRE1 (second series), stronger effect = lower value 0.993 | locus YHR079C, strain IRE1, stronger effect = lower value 1.02 | locus YHR094C, strain hxt1, stronger effect = lower value 0.985 | locus YHR129C, strain ARP1, stronger effect = lower value 0.994 | locus YHR142W, strain chs7, stronger effect = lower value 0.976 | locus YHR200W, strain rpn10, stronger effect = lower value 0.984 | locus YIL066C, strain RNR3, stronger effect = lower value 0.926 | locus YIL073C, strain SPO22, stronger effect = lower value 0.973 | locus YIL125W, strain kgd1, stronger effect = lower value 0.987 | locus YIR030C, strain dcg1, stronger effect = lower value 0.996 | locus YJL092W, strain hpr5, stronger effect = lower value 0.999 | locus YJL095W, strain BCK1 (second series), stronger effect = lower value 0.994 | locus YJL095W, strain BCK1, stronger effect = lower value 1.06 and 1.01 | locus YJL115W, strain asf1, stronger effect = lower value 0.999 | locus YJL129C, strain trk1, stronger effect = lower value 1.01 | locus YJL134W, strain LCB3, stronger effect = lower value 0.98 | locus YJL154C, strain vps35, stronger effect = lower value 0.996 | locus YJL164C, strain tpk1, stronger effect = lower value 1 | locus YJL166W, strain qcr8, stronger effect = lower value 1.01 | locus YJL168C, strain set2, stronger effect = lower value 0.995 | locus YJL187C, strain SWE1 (second series), stronger effect = lower value 1.03 | locus YJR043C, strain POL32, stronger effect = lower value 0.938 | locus YJR066W, strain TOR1, stronger effect = lower value 0.982 | locus YKL009W, strain mrt4, stronger effect = lower value 0.998
